What all share (settings): mRNA level, 48 h; actives raise or lower the signal
Read-out in test [1]: Bcl-2 (BID) gene, BID (gene 637)
Kind of test: LTEA_HepaRG_BID: Life Technologies and Expression Analysis (LTEA) Assay for Bcl-2 (BID) gene using HepaRG (AID 2283476). The gist of the method: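 Gene expression by qRT-PCR in HepaRG cells after 48 h exposure, duplicate wells, eight half-log concentrations topping at 100 uM in 0.5% DMSO. Normalized to ACTB, GAPDH, POLR2A; bidirectional fitting relative to DMSO.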

Read-out in test [2]: Caspase-3 (Homo sapiens) (UniProt P42574)
Kind of test: LTEA_HepaRG_CASP3: Life Technologies and Expression Analysis (LTEA) Assay for cysteine-aspartic acid protease (CASP3) using HepaRG (AID 2283477). In short, it runs like this: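 In HepaRG liver cells dosed for 48 h at up to 100 uM (eight-point, duplicate), CASP3 expression changes are scored by qRT-PCR. Activity is fitted in both directions with 0.5% DMSO as baseline.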

Read-out in test [3]: Cytochrome P450 (CYP24A1), CYP24A1 (gene 1591)
Kind of test: LTEA_HepaRG_CYP24A1: Life Technologies and Expression Analysis (LTEA) Assay for Cytochrome P450 (CYP24A1) using HepaRG (AID 2283478). In short, it runs like this:
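Human liver HepaRG cultures receive each chemical for 48 h across an eight-point half-log series topping at 100 uM in 0.5% DMSO. Induction or suppression of CYP24A1 mRNA is scored relative to vehicle after housekeeping-gene normalization.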

Read-out in test [4]: Cytochrome P450 (CYP1A2), CYP1A2 (gene 1544)
The test can be described thus: LTEA_HepaRG_CYP1A2: Life Technologies and Expression Analysis (LTEA) Assay for Cytochrome P450 (CYP1A2) using HepaRG (AID 2283479). In short, it runs like this: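 Assesses CYP1A2 mRNA in human HepaRG liver cells after 48 h chemical exposure at up to 100 uM. Values come from qRT-PCR with bidirectional curve fitting relative to DMSO.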

Read-out in test [5]: cysteine-aspartic acid protease (CASP8), CASP8 (gene 841)
The test can be described thus: LTEA_HepaRG_CASP8: Life Technologies and Expression Analysis (LTEA) Assay for cysteine-aspartic acid protease (CASP8) using HepaRG (AID 2283480). In short, it runs like this: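 Differentiated HepaRG cells in serum-free induction medium, 48 h exposure, eight-point half-log series from 100 uM in 0.5% DMSO, duplicates. CASP8 mRNA by qRT-PCR, normalized to ACTB, GAPDH, POLR2A; bidirectional fit versus DMSO.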

Read-out in test [6]: Cytochrome P450 (CYP2B6), CYP2B6 (gene 1555)
Kind of test: LTEA_HepaRG_CYP2B6: Life Technologies and Expression Analysis (LTEA) Assay for Cytochrome P450 (CYP2B6) using HepaRG (AID 2283481). In short, it runs like this: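 Using 48 h treatment of HepaRG cells in serum-free induction medium, concentrations spanned half-log steps from 100 uM in 0.5% DMSO vehicle. CYP2B6 mRNA induction or loss is scored by qRT-PCR against DMSO.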

Read-out in test [7]: Cytochrome P450 2C19 (Homo sapiens) (UniProt P33261)
The test can be described thus: LTEA_HepaRG_CYP2C19: Life Technologies and Expression Analysis (LTEA) Assay for CYP2C19 using HepaRG (AID 2283482). In short, it runs like this: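 Human HepaRG liver cells received test chemicals for 48 h (highest 100 uM, half-log dilutions in 0.5% DMSO). CYP2C19 mRNA induction or loss is read by multiplexed qRT-PCR and fitted in both directions versus vehicle.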

Read-out in test [8]: CYP2C8 (gene 1558)
The test can be described thus: LTEA_HepaRG_CYP2C8: Life Technologies and Expression Analysis (LTEA) Assay for CYP2C8 using HepaRG (AID 2283483). In short, it runs like this:
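Differentiated HepaRG cells in serum-free induction medium exposed 48 h in duplicate to 8 half-log concentrations from 100 uM in 0.5% DMSO. CYP2C8 mRNA by qRT-PCR normalized to ACTB, GAPDH, POLR2A; bidirectional fit versus DMSO.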

Read-out in test [9]: CYP2C9 (gene 1559)
Kind of test: LTEA_HepaRG_CYP2C9: Life Technologies and Expression Analysis (LTEA) Assay for CYP2C9 using HepaRG (AID 2283484). In short, it runs like this:
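Differentiated human HepaRG cells in serum-free induction medium were exposed 48 h to chemicals in 8-point half-log series from 100 uM (0.5% DMSO), in duplicate. CYP2C9 mRNA was measured by qRT-PCR, normalized to ACTB/GAPDH/POLR2A, with bidirectional fitting versus DMSO.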

Read-out in test [10]: CYP2E1 (gene 1571)
The test can be described thus: LTEA_HepaRG_CYP2E1: Life Technologies and Expression Analysis (LTEA) Assay for CYP2E1 using HepaRG (AID 2283485). In short, it runs like this:
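HepaRG cells, plated 48 h, then exposed 48 h in serum-free induction medium to eight half-log concentrations from 100 uM in 0.5% DMSO, duplicate. CYP2E1 mRNA by qRT-PCR, normalized to ACTB/GAPDH/POLR2A; bidirectional fit versus DMSO.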

Read-out in test [11]: CYP4A11 (gene 1579)
Kind of test: LTEA_HepaRG_CYP4A11: Life Technologies and Expression Analysis (LTEA) Assay for CYP4A11 using HepaRG (AID 2283486). The gist of the method: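 Readout is CYP4A11 mRNA induction or suppression (qRT-PCR, ACTB/GAPDH/POLR2A normalization) in human HepaRG cells after 48 h chemical treatment, concentrations to 100 uM in 0.5% DMSO, fitted bidirectionally against vehicle.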

Read-out in test [12]: Cytochrome P450 3A4 (Homo sapiens) (UniProt P08684)
Kind of test: LTEA_HepaRG_CYP3A4: Life Technologies and Expression Analysis (LTEA) Assay for CYP3A4 using HepaRG (AID 2283487). The gist of the method: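 In a human hepatic line (HepaRG), duplicate wells were treated 48 h with up to 100 uM chemical in half-log dilutions. Endpoint: CYP3A4 mRNA induction or loss relative to 0.5% DMSO vehicle, by qRT-PCR.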

Read-out in test [13]: Pro-epidermal growth factor (Homo sapiens) (UniProt P01133)
The test can be described thus: LTEA_HepaRG_EGF: Life Technologies and Expression Analysis (LTEA) Assay for Epidermal growth factor (EGF) using HepaRG (AID 2283489). The gist of the method: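 EGF expression changes in human HepaRG cells are scored by bidirectional fitting relative to 0.5% DMSO controls. Chemicals are tested at eight half-log concentrations up to 100 uM for 48 h in serum-free induction medium.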

Read-out in test [14]: Ezrin (EZR), EZR (gene 7430)
The test can be described thus: LTEA_HepaRG_EZR: Life Technologies and Expression Analysis (LTEA) Assay for Ezrin (EZR) using HepaRG (AID 2283491). The gist of the method: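 Gain or loss of EZR mRNA is scored relative to 0.5% DMSO in human HepaRG cultures treated 48 h with test chemicals in duplicate, eight half-log concentrations from 100 uM.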

Read-out in test [15]: CYP3A5 (gene 1577)
The test can be described thus: LTEA_HepaRG_CYP3A5: Life Technologies and Expression Analysis (LTEA) Assay for CYP3A5 using HepaRG (AID 2283493). The gist of the method:
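HepaRG cells, plated 48 h then in serum-free induction medium, dosed in duplicate for 48 h with eight half-log concentrations up to 100 uM in 0.5% DMSO. Gene mRNA by Fluidigm TaqMan qRT-PCR, normalized to ACTB, GAPDH, POLR2A.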

Read-out in test [16]: Fatty Acid-Binding Protein 1 (FABP1), FABP1 (gene 2168)
The test can be described thus: LTEA_HepaRG_FABP1: Life Technologies and Expression Analysis (LTEA) Assay for Fatty Acid-Binding Protein 1 (FABP1) using HepaRG (AID 2283494). In short, it runs like this:
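Differentiated human HepaRG cells exposed 48 h in serum-free induction medium to eight half-log concentrations up to 100 uM (0.5% DMSO), duplicate. FABP1 mRNA by qRT-PCR, normalised to ACTB, GAPDH, POLR2A; bidirectional fitting against DMSO.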

Read-out in test [17]: Cytochrome P450 4A22 (Homo sapiens) (UniProt Q5TCH4)
The test can be described thus: LTEA_HepaRG_CYP4A22: Life Technologies and Expression Analysis (LTEA) Assay for Cytochrome P450 4A22 (CYP4A22) using HepaRG (AID 2283495). The gist of the method: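 Cryopreserved HepaRG cells, plated and cultured 48 h, then switched to serum-free induction medium and treated 48 h (duplicates, up to 100 uM, half-log steps, 0.5% DMSO). Expression change of CYP4A22 was fitted bidirectionally against vehicle.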

Read-out in test [18]: DNA damage-inducible transcript 3 (DDIT3), DDIT3 (gene 1649)
Kind of test: LTEA_HepaRG_DDIT3: Life Technologies and Expression Analysis (LTEA) Assay for DNA damage-inducible transcript 3 (DDIT3) using HepaRG (AID 2283488). The gist of the method:
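HepaRG cells, 48 h after plating, exposed 48 h in serum-free induction medium to 8 half-log concentrations up to 100 uM in 0.5% DMSO, in duplicate. DDIT3 mRNA measured by TaqMan qRT-PCR, normalized to ACTB, GAPDH and POLR2A. Fitted bidirectionally against DMSO.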

Read-out in test [19]: Early growth response protein 1 (EGR1) transcription factor, EGR1 (gene 1958)
Kind of test: LTEA_HepaRG_EGR1: Life Technologies and Expression Analysis (LTEA) Assay for Early growth response protein 1 (EGR1) transcription factor using HepaRG (AID 2283490). The gist of the method:
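Differentiated HepaRG cells in serum-free induction medium exposed 48 hours, duplicate, to 8 half-log concentrations up to 100 uM in 0.5% DMSO. EGR1 mRNA measured by TaqMan qRT-PCR, normalized to ACTB, GAPDH, POLR2A; bidirectional fit versus DMSO.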

The text below walks through data of PubChem BioAssay (EPA / NIEHS).

Broadly, the AC50 is the concentration giving half of the maximal activity seen.

Activity calls are given as the source filed them. How the source made its calls: active means hit-call score of the fitted dose curve at least 0.9, where 1 is the maximum; inactive means score below 0.9.

Chain of Cytochrome P450 3A4 (Homo sapiens) (P08684 whole entry, looked up): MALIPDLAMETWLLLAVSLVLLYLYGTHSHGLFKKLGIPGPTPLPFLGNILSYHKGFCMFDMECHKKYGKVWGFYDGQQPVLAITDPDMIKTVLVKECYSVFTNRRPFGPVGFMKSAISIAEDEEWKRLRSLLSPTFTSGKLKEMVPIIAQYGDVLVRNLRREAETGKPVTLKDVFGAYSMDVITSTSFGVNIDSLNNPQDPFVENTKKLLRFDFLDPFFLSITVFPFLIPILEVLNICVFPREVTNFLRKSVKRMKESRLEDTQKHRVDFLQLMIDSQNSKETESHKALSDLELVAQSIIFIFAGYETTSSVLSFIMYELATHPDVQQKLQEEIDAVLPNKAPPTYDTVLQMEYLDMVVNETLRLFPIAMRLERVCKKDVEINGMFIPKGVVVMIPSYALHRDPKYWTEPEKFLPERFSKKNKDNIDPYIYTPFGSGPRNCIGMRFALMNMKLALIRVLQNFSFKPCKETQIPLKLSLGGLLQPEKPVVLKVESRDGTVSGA
Chain of Cytochrome P450 2C19 (Homo sapiens) (P33261 whole entry, looked up): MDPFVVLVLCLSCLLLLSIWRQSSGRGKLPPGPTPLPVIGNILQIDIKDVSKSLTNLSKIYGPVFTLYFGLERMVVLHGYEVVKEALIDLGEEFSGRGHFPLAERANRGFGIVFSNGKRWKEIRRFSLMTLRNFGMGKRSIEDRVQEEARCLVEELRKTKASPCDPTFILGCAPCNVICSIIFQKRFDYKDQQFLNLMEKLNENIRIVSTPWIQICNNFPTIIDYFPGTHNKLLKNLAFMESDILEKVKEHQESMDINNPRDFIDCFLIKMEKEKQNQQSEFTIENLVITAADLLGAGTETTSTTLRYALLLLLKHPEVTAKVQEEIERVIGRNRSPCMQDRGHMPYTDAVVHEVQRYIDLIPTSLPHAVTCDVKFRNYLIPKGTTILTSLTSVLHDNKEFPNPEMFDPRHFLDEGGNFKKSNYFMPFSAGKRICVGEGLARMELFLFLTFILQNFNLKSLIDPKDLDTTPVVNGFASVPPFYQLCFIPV
Chain of Caspase-3 (Homo sapiens) (P42574 whole entry, looked up): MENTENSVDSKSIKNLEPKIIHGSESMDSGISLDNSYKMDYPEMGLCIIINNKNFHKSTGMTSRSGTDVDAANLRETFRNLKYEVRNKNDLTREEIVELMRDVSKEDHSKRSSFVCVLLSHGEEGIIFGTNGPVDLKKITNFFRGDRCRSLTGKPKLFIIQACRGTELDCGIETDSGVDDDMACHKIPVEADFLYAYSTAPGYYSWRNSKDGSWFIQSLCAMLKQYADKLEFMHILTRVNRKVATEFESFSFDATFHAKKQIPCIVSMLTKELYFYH

For the compound `COC(=O)N(C(=O)N1CO[C@@]2(C(=O)OC)Cc3cc(Cl)ccc3C2=N1)c1ccc(OC(F)(F)F)cc1`, the call in [1], in test [2], in test [3], in test [5], in test [8] and in [13] was inactive. Besides, the compound was called inactive in test [14] and in [15]. In addition, the AC50 in [4] was 10.4 µM (active); in test [6], 0.89 µM (active); in test [7], 9.46 µM (active); in [9], 64.8 µM (active); in test [10] it was 24 µM (active); in test [11], 25.6 µM (active). The half-maximal activity concentration (AC50) in [12] was 9.42 µM (active); in [16], 40 µM (active); in test [17], 28.9 µM (active).

In the case of `CC(C)=CC1C(C(=O)OCc2coc(Cc3ccccc3)c2)C1(C)C` (centres undefined), the call in test [1], in test [2], in test [3], in test [4], in test [5] and in test [8] was inactive. For the same compound, the compound was classed as inactive in test [9], in test [18], in test [13], in [19], in test [14] and in [15]. Besides, the compound was called inactive in [16] and in test [17]. Also, the AC50 in test [6] was 20.1 µM (active); in [7], 15.5 µM (active); in [10], 39.1 µM (active); in test [11] it was 50 µM (active).

For the compound `CCCCC(O)(Cn1cncn1)c1ccc(Cl)cc1Cl` (centres undefined), the call in [1], in test [2], in test [3], in test [5], in test [13] and in test [14] was inactive. For the same compound, the compound was called inactive in [15]. The AC50 was 87.4 µM (active) in [4]; 80.1 µM (active) in test [6]; 83.2 µM (active) in test [7]; 78.5 µM (active) in test [8]; 73.8 µM (active) in test [9]; 46.4 µM (active) in test [10]. The AC50 in [11] was 59 µM (active); in test [12], 85.6 µM (active); in [16], 79.6 µM (active); in test [17], 67.8 µM (active).

Take `CNC(=O)N(C)c1nnc(C(C)(C)C)s1`: the call in test [1], in [2], in [3], in test [5], in [7] and in [8] was inactive. In addition, the outcome in test [9], in test [11], in test [12], in test [13], in test [19] and in test [14] was inactive. The compound was classed as inactive in test [15], in test [16] and in test [17]. In addition, the AC50 in test [4] is 50 µM (active); in test [6] it was 31.6 µM (active).
